Test results from PubChem BioAssay AID1159580 (chemical genetic matrix, 2015).
In all, about 5,500 compounds went through this assay and about 2,000 (36%) were called active. Not shown: some 18% with an inconclusive outcome. Cut-off read from the data, not from the text of the source: active = normalized growth mostly below about 0.91 (no sharp cut-off); inconclusive = no clear call, values can overlap the other calls; inactive = mostly above about 0.92. The list shows a part of the results.

Assay: chemical genetic growth profiling, strain panel (AID 1159580);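 note: tested at 20 µM; growth read once vehicle control cultures reached saturation at 30 °C; 1 = growth at the plate median or of vehicle wells; lower values mean less growth of the strain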
Settings: growth OD

Measured: normalized growth

COc1cc(O)c2c(=O)cc(-c3ccc(OC)c(-c4c(O)cc(O)c5c(=O)cc(-c6ccc(O)cc6)oc45)c3)oc2c1
active: S. cerevisiae deletion strains, locus YBR021W, strain FUR4, active compounds read low 1.18 [resistant] | S. cerevisiae deletion strains, locus YGL248W, strain PDE1, active compounds read low 0.877
inactive: S. cerevisiae deletion strains, locus YAL021C, strain ccr4, active compounds read low 0.991 | S. cerevisiae deletion strains, locus YAL026C, strain drs2, active compounds read low 0.982 | S. cerevisiae deletion strains, locus YAL030W, strain snc1, active compounds read low 1.01 | S. cerevisiae deletion strains, locus YBL061C, strain skt5, active compounds read low 0.996 | S. cerevisiae deletion strains, locus YBR009C, strain hhf1, active compounds read low 0.988 | S. cerevisiae deletion strains, locus YBR023C, strain chs3, active compounds read low 0.993 | S. cerevisiae deletion strains, locus YBR171W, strain sec66, active compounds read low 1.03 | S. cerevisiae deletion strains, locus YBR229C, strain ROT2, active compounds read low 0.948 | S. cerevisiae deletion strains, locus YBR231C, strain swc5, active compounds read low 0.972 | S. cerevisiae deletion strains, locus YBR279W, strain paf1, active compounds read low 1 | S. cerevisiae deletion strains, locus YCL011C, strain gbp2, active compounds read low 1.02 | S. cerevisiae deletion strains, locus YCL016C, strain dcc1, active compounds read low 1 | S. cerevisiae deletion strains, locus YCL029C, strain bik1, active compounds read low 0.992 | S. cerevisiae deletion strains, locus YCL061C, strain MRC1, active compounds read low 1 | S. cerevisiae deletion strains, locus YCL069W, strain vba3, active compounds read low 1.02 | S. cerevisiae deletion strains, locus YCR088W, strain abp1, active compounds read low 1.03 | S. cerevisiae deletion strains, locus YDL005C, strain med2, active compounds read low 1.03 | S. cerevisiae deletion strains, locus YDL035C, strain GPR1, active compounds read low 0.951 | S. cerevisiae deletion strains, locus YDL040C, strain nat1, active compounds read low 1.01 | S. cerevisiae deletion strains, locus YDL074C, strain BRE1, active compounds read low 1.01 | S. cerevisiae deletion strains, locus YDL101C, strain DUN1, active compounds read low 0.959 | S. cerevisiae deletion strains, locus YDL134C, strain PPH21, active compounds read low 0.917 | S. cerevisiae deletion strains, locus YDL185W, strain tfp1, active compounds read low 0.968 | S. cerevisiae deletion strains, locus YDL192W, strain arf1, active compounds read low 1 | S. cerevisiae deletion strains, locus YDR001C, strain nth1, active compounds read low 1.02 | S. cerevisiae deletion strains, locus YDR069C, strain doa4, active compounds read low 0.914 | S. cerevisiae deletion strains, locus YDR101C, strain arx1, active compounds read low 0.997 | S. cerevisiae deletion strains, locus YDR137W, strain rgp1, active compounds read low 1.05 | S. cerevisiae deletion strains, locus YDR150W, strain NUM1, active compounds read low 0.953 | S. cerevisiae deletion strains, locus YDR159W, strain sac3, active compounds read low 1.02 | S. cerevisiae deletion strains, locus YDR162C, strain NBP2, active compounds read low 0.915 | S. cerevisiae deletion strains, locus YDR195W, strain ref2 0.986 | S. cerevisiae deletion strains, locus YDR297W, strain sur2, active compounds read low 0.996 | S. cerevisiae deletion strains, locus YDR318W, strain mcm21, active compounds read low 0.987 | S. cerevisiae deletion strains, locus YDR334W, strain swr1, active compounds read low 1 | S. cerevisiae deletion strains, locus YDR335W, strain msn5, active compounds read low 1.03 | S. cerevisiae deletion strains, locus YDR388W, active compounds read low 0.986 | S. cerevisiae deletion strains, locus YDR392W, strain spt3, active compounds read low 0.91 | S. cerevisiae deletion strains, locus YDR502C, strain sam2, active compounds read low 0.978 | S. cerevisiae deletion strains, locus YEL003W, strain gim4, active compounds read low 1 | S. cerevisiae deletion strains, locus YEL037C, strain rad23, active compounds read low 1.01 | S. cerevisiae deletion strains, locus YEL061C, strain CIN8 (second series), active compounds read low 1.02 | S. cerevisiae deletion strains, locus YEL061C, strain CIN8, active compounds read low 0.934 | S. cerevisiae deletion strains, locus YER015W, strain faa2, active compounds read low 1 | S. cerevisiae deletion strains, locus YER016W, strain bim1, active compounds read low 1.01 | S. cerevisiae deletion strains, locus YER110C, active compounds read low 0.983 | S. cerevisiae deletion strains, locus YER111C, strain swi4, active compounds read low 1.01 | S. cerevisiae deletion strains, locus YER155C, strain BEM2 (second series), active compounds read low 0.962 | S. cerevisiae deletion strains, locus YER155C, strain BEM2, active compounds read low 1.03 | S. cerevisiae deletion strains, locus YER167W, strain BCK2, active compounds read low 0.957 | S. cerevisiae deletion strains, locus YFR010W, strain ubp6, active compounds read low 0.965 | S. cerevisiae deletion strains, locus YGL078C, strain dbp3, active compounds read low 0.987 | S. cerevisiae deletion strains, locus YGL167C, strain pmr1, active compounds read low 1.01 | S. cerevisiae deletion strains, locus YGL173C, strain kem1, active compounds read low 0.975 | S. cerevisiae deletion strains, locus YGL227W, strain vid30, active compounds read low 1.03 | S. cerevisiae deletion strains, locus YGL240W, strain doc1, active compounds read low 1.05 | S. cerevisiae deletion strains, locus YGL253W, strain hxk2, active compounds read low 1.03 | S. cerevisiae deletion strains, locus YGR078C, strain PAC10, active compounds read low 0.913 | S. cerevisiae deletion strains, locus YGR135W, strain pre9, active compounds read low 0.971 | S. cerevisiae deletion strains, locus YGR229C, strain SMI1, active compounds read low 0.92 | S. cerevisiae deletion strains, locus YGR252W, strain gcn5, active compounds read low 1.09 | S. cerevisiae deletion strains, locus YHR013C, strain ard1, active compounds read low 1 | S. cerevisiae deletion strains, locus YHR027C, strain rpn1, active compounds read low 1.01 | S. cerevisiae deletion strains, locus YHR030C, strain SLT2, active compounds read low 0.966 | S. cerevisiae deletion strains, locus YHR079C, strain IRE1 (second series), active compounds read low 0.994 | S. cerevisiae deletion strains, locus YHR094C, strain hxt1, active compounds read low 0.99 | S. cerevisiae deletion strains, locus YHR129C, strain ARP1, active compounds read low 0.931 | S. cerevisiae deletion strains, locus YHR142W, strain chs7, active compounds read low 1.05 | S. cerevisiae deletion strains, locus YHR200W, strain rpn10, active compounds read low 0.988 | S. cerevisiae deletion strains, locus YIL066C, strain RNR3, active compounds read low 0.88 | S. cerevisiae deletion strains, locus YIL073C, strain SPO22, active compounds read low 0.947 | S. cerevisiae deletion strains, locus YIL125W, strain kgd1, active compounds read low 0.99 | S. cerevisiae deletion strains, locus YIR030C, strain dcg1, active compounds read low 1.02 | S. cerevisiae deletion strains, locus YJL092W, strain hpr5, active compounds read low 1.02 | S. cerevisiae deletion strains, locus YJL095W, strain BCK1 (second series), active compounds read low 1.01 | S. cerevisiae deletion strains, locus YJL095W, strain BCK1, active compounds read low 0.939 | S. cerevisiae deletion strains, locus YJL115W, strain asf1, active compounds read low 1.02 | S. cerevisiae deletion strains, locus YJL129C, strain trk1, active compounds read low 1.06 | S. cerevisiae deletion strains, locus YJL134W, strain LCB3, active compounds read low 0.984 | S. cerevisiae deletion strains, locus YJL154C, strain vps35, active compounds read low 1.03 | S. cerevisiae deletion strains, locus YJL164C, strain tpk1, active compounds read low 0.98 | S. cerevisiae deletion strains, locus YJL166W, strain qcr8, active compounds read low 1.01 | S. cerevisiae deletion strains, locus YJL168C, strain set2, active compounds read low 0.992 | S. cerevisiae deletion strains, locus YJL187C, strain SWE1 (second series), active compounds read low 0.891 | S. cerevisiae deletion strains, locus YJL187C, strain SWE1, active compounds read low 0.997 | S. cerevisiae deletion strains, locus YJR043C, strain POL32, active compounds read low 0.935 | S. cerevisiae deletion strains, locus YJR075W, strain HOC1, active compounds read low 0.973 | S. cerevisiae deletion strains, locus YKL009W, strain mrt4, active compounds read low 1.02 | S. cerevisiae deletion strains, locus YKL068W, active compounds read low 0.98 | S. cerevisiae deletion strains, locus YKL085W, strain MDH1 (second series), active compounds read low 1 | S. cerevisiae deletion strains, locus YKL085W, strain MDH1, active compounds read low 1 | S. cerevisiae deletion strains, locus YKL160W, strain elf1, active compounds read low 0.991 | S. cerevisiae deletion strains, locus YKR001C, strain vps1, active compounds read low 0.962 | S. cerevisiae deletion strains, locus YKR026C, strain gcn3, active compounds read low 1.01 | S. cerevisiae deletion strains, locus YKR091W, strain srl3, active compounds read low 1.01 | S. cerevisiae deletion strains, locus YLL001W, strain dnm1, active compounds read low 1.02 | S. cerevisiae deletion strains, locus YLL026W, active compounds read low 1.01 | S. cerevisiae deletion strains, locus YLL041C, strain sdh2, active compounds read low 1.02 | S. cerevisiae deletion strains, locus YLR027C, strain aat2, active compounds read low 1.01 | S. cerevisiae deletion strains, locus YLR039C, strain RIC1, active compounds read low 0.95 | S. cerevisiae deletion strains, locus YLR058C, strain SHM2, active compounds read low 0.913 | S. cerevisiae deletion strains, locus YLR102C, strain apc9, active compounds read low 0.99 | S. cerevisiae deletion strains, locus YLR221C, strain rsa3, active compounds read low 1 | S. cerevisiae deletion strains, locus YLR258W, strain gsy2, active compounds read low 1.01 | S. cerevisiae deletion strains, locus YLR262C, strain YPT6 (second series), active compounds read low 1.04 | S. cerevisiae deletion strains, locus YLR262C, strain YPT6, active compounds read low 1.04 | S. cerevisiae deletion strains, locus YLR268W, strain sec22, active compounds read low 0.963 | S. cerevisiae deletion strains, locus YLR320W, strain mms22, active compounds read low 0.996 | S. cerevisiae deletion strains, locus YLR330W, strain CHS5, active compounds read low 0.975 | S. cerevisiae deletion strains, locus YLR342W, strain FKS1 (second series), active compounds read low 0.981 | S. cerevisiae deletion strains, locus YLR342W, strain FKS1, active compounds read low 0.996 | S. cerevisiae deletion strains, locus YLR357W, strain rsc2, active compounds read low 0.985 | S. cerevisiae deletion strains, locus YLR370C, strain arc18, active compounds read low 1.01 | S. cerevisiae deletion strains, locus YLR371W, strain rom2, active compounds read low 0.996 | S. cerevisiae deletion strains, locus YLR384C, strain iki3, active compounds read low 1.04 | S. cerevisiae deletion strains, locus YLR418C, strain cdc73, active compounds read low 0.975 | S. cerevisiae deletion strains, locus YML016C, strain PPZ1, active compounds read low 0.957 | S. cerevisiae deletion strains, locus YML032C, strain rad52, active compounds read low 0.998 | S. cerevisiae deletion strains, locus YML120C, strain ndi1, active compounds read low 1.03 | S. cerevisiae deletion strains, locus YML124C, strain tub3, active compounds read low 1 | S. cerevisiae deletion strains, locus YMR058W, strain fet3, active compounds read low 0.969 | S. cerevisiae deletion strains, locus YMR078C, strain ctf18, active compounds read low 0.997 | S. cerevisiae deletion strains, locus YMR125W, strain sto1, active compounds read low 1.01 | S. cerevisiae deletion strains, locus YMR129W, active compounds read low 1.02 | S. cerevisiae deletion strains, locus YMR205C, strain PFK2, active compounds read low 1.01 | S. cerevisiae deletion strains, locus YMR223W, strain ubp8, active compounds read low 0.971 | S. cerevisiae deletion strains, locus YMR231W, strain pep5, active compounds read low 1.01 | S. cerevisiae deletion strains, locus YMR307W, strain GAS1, active compounds read low 1.17 | S. cerevisiae deletion strains, locus YNL067W, strain RPL9B, active compounds read low 0.951 | S. cerevisiae deletion strains, locus YNL071W, strain lat1, active compounds read low 1.02 | S. cerevisiae deletion strains, locus YNL153C, strain GIM3, active compounds read low 0.912 | S. cerevisiae deletion strains, locus YNL209W, strain ssb2, active compounds read low 0.994 | S. cerevisiae deletion strains, locus YNL233W, strain BNI4, active compounds read low 0.973 | S. cerevisiae deletion strains, locus YNL248C, strain rpa49, active compounds read low 1.02 | S. cerevisiae deletion strains, locus YNL250W, strain rad50, active compounds read low 0.97 | S. cerevisiae deletion strains, locus YNL271C, strain bni1, active compounds read low 0.986 | S. cerevisiae deletion strains, locus YNL298W, strain CLA4, active compounds read low 0.975 | S. cerevisiae deletion strains, locus YNL307C, strain MCK1, active compounds read low 0.965 | S. cerevisiae deletion strains, locus YNL322C, strain KRE1 (second series), active compounds read low 1.03 | S. cerevisiae deletion strains, locus YNR049C, strain mso1, active compounds read low 1.02 | S. cerevisiae deletion strains, locus YNR052C, strain pop2, active compounds read low 0.993 | S. cerevisiae deletion strains, locus YOL012C, strain htz1 0.606 | S. cerevisiae deletion strains, locus YOL147C, strain pex11, active compounds read low 0.99 | S. cerevisiae deletion strains, locus YOR001W, strain rrp6, active compounds read low 0.987 | S. cerevisiae deletion strains, locus YOR061W, strain CKA2, active compounds read low 0.917 | S. cerevisiae deletion strains, locus YOR069W, strain VPS5, active compounds read low 0.98 | S. cerevisiae deletion strains, locus YOR070C, strain gyp1, active compounds read low 1.02 | S. cerevisiae deletion strains, locus YOR080W, strain dia2, active compounds read low 1 | S. cerevisiae deletion strains, locus YOR083W, strain WHI5, active compounds read low 0.996 | S. cerevisiae deletion strains, locus YOR106W, strain vam3, active compounds read low 0.983 | S. cerevisiae deletion strains, locus YOR136W, strain idh2, active compounds read low 0.993 | S. cerevisiae deletion strains, locus YOR144C, strain elg1, active compounds read low 1.01 | S. cerevisiae deletion strains, locus YOR184W, strain ser1, active compounds read low 0.958 | S. cerevisiae deletion strains, locus YOR265W, strain rbl2, active compounds read low 0.999 | S. cerevisiae deletion strains, locus YOR270C, strain vph1, active compounds read low 1.02 | S. cerevisiae deletion strains, locus YOR290C, strain snf2, active compounds read low 0.982 | S. cerevisiae deletion strains, locus YOR316C, strain cot1, active compounds read low 0.989 | S. cerevisiae deletion strains, locus YPL051W, strain arl3, active compounds read low 0.968 | S. cerevisiae deletion strains, locus YPL078C, strain atp4, active compounds read low 1.03 | S. cerevisiae deletion strains, locus YPL106C, strain sse1, active compounds read low 1 | S. cerevisiae deletion strains, locus YPL240C, strain hsp82, active compounds read low 1.01 | S. cerevisiae deletion strains, locus YPR119W, strain clb2, active compounds read low 1.01 | S. cerevisiae deletion strains, locus YPR141C, strain kar3, active compounds read low 0.98 | S. cerevisiae deletion strains, locus YPR163C, strain tif3, active compounds read low 0.997 | S. cerevisiae deletion strains, locus YPR167C, strain met16, active compounds read low 0.99 | S. cerevisiae deletion strains, strain wtn01, active compounds read low 0.969 | S. cerevisiae strains, strain wild type, active compounds read low 0.904
